Among the data in PubChem BioAssay (NCI) are growth inhibition values, retold here.

The structures appear in SMILES notation. About 79,000 compounds went through this panel and 15% of them were active in at least one assay; those are over-represented in the sample as a whole. Values without a mark were called inactive. Calls of active or inactive are those of the source. No stated cut-off is given here; in the data, active means growth inhibition above about 70%; inactive means the rest.

A short description of this assay: NCI Yeast Anticancer Drug Screen. Data for the rad18 strain (AID 177). The settings on record: S. cerevisiae rad18 mutant growth inhibition, stronger effect = higher value. The procedure: Growth inhibition of yeast strains with defined genetic alterations is measured as a screen for potential anti-cancer activity. Selected strains with alterations in DNA damage repair or cell cycle control were exposed to compounds and growth inhibition was measured relative to vehicle treated controls. The strain used in this assay is rad18

For `COC(=O)C(=O)CC(=O)c1cccc(OC)c1`, the growth inhibition was -6% (at 1.2 µM); -2% (at 3.7 µM); -1% (at 11.0 µM); 6% (at 33.0 µM); 19% (at 100.0 µM).
For `O=[N+]([O-])c1cn[n+]([O-])c2ccccc12`, the growth inhibition (at 1.2 µM) is 92% (active); the growth inhibition (at 3.7 µM) was 93% (active); the growth inhibition (at 11.0 µM) was 95% (active); the growth inhibition (at 33.0 µM) was 98% (active); the growth inhibition (at 100.0 µM) is 99% (active).
Consider `Cc1c(C(=O)/C=C/c2ccccc2[N+](=O)[O-])[n+](=O)c2ccccc2n1[O-]`, for which the growth inhibition is 84% (active) (at 1.2 µM); 90% (active) (at 3.7 µM); 92% (active) (at 11.0 µM); 92% (active) (at 33.0 µM); 93% (active) (at 100.0 µM).
Consider `Cc1ccc(S(=O)(=O)NC(=O)C2C(=O)CC3(CCCCC3)CC2=O)cc1`, for which the growth inhibition was -15% (at 1.2 µM); -2% (at 3.7 µM); -16% (at 11.0 µM); 14% (at 33.0 µM); 48% (at 100.0 µM).
`COc1ccc2nc3cccc([N+](=O)[O-])c3c(NCCNCCO)c2c1`: the growth inhibition runs as follows: (at 1.2 µM) 95% (active); (at 3.7 µM) 96% (active); (at 11.0 µM) 96% (active); (at 33.0 µM) 95% (active); (at 100.0 µM) 95% (active).
With `O=C(NC(N1CCN(c2cc3c(cc2F)c(=O)c(C(=O)O)cn3C2CC2)CC1)(C(F)(F)F)C(F)(F)F)c1ccccc1`, the growth inhibition by setting is: (at 1.2 µM) -3%; (at 3.7 µM) -2%; (at 11.0 µM) -1%; (at 33.0 µM) 20%; (at 100.0 µM) 52%.
Consider `COc1ccc2c(c1)CCCC(Br)C2=O` (stereo not given), for which the growth inhibition was 32% (at 1.2 µM); 45% (at 3.7 µM); 54% (at 11.0 µM); 87% (active) (at 33.0 µM); 99% (active) (at 100.0 µM).
As to `COC(=O)/C(C#N)=C\NC(=S)C(N)=S`, the growth inhibition by setting is: (at 1.2 µM) -4%; (at 3.7 µM) 16%; (at 11.0 µM) 53%; (at 33.0 µM) 99% (active); (at 100.0 µM) 98% (active).
